The supplement of paper PMC7411054
Counter-ions that a name gives are not always drawn.

How the values were obtained:
Assay in all cases: lowest phenotypically active concentration; higher = less potent
Settings in all cases: treatment time: 24 h
[1] = system: A549-CANX-COX4
How it was run: (§1)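 Phenotypic activity depended on meeting both a deviation and a reproducibility criterion. The fifteen gene-edited A549, HepG2 and WPMY1 reporter lines were treated at 0.3, 1, 3 or 9 µM for 24 h, four wells each, then imaged live with features normalised to solvent control wells. Deviation required ≥3 of 4 wells past the 95th percentile of control Euclidean distances, and reproducibility a median replicate Pearson correlation above the 95th percentile of non-replicates.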

[2] = system: A549-TUBA1B-RELA
How it was run: as §1

[3] = system: HepG2-ACTB-RAB5A
How it was run: as §1

[4] = system: HepG2-CANX-COX4
How it was run: as §1

[5] = system: HepG2-TP53BP1-CLTA
How it was run: as §1

[6] = system: WPMY1-ACTB-RAB5A
How it was run: as §1

[7] = system: WPMY1-CANX-COX4
How it was run: as §1

[8] = system: WPMY1-GM130-SQSTM1
How it was run: as §1

[9] = system: WPMY1-TP53BP1-CLTA
How it was run: as §1

[10] = system: WPMY1-TUBA1B-RELA
How it was run: as §1

Row | Structure (SMILES) | lowest phenotypically active concentration [1] [µM] | lowest phenotypically active concentration [2] [µM] | lowest phenotypically active concentration [3] [µM] | lowest phenotypically active concentration [4] [µM] | lowest phenotypically active concentration [5] [µM] | lowest phenotypically active concentration [6] [µM] | lowest phenotypically active concentration [7] [µM] | lowest phenotypically active concentration [8] [µM] | lowest phenotypically active concentration [9] [µM] | lowest phenotypically active concentration [10] [µM]
1 | C[C@]12CC[C@H]3[C@@H](CC[C@]4(O)C[C@@H](O)CC[C@]34C=O)[C@@]1(O)CC[C@@H]2C1=CC(=O)OC1 [Strophanthidin] | ≤ 0.3 | ≤ 0.3 | ≤ 0.3 | 1 | ≤ 0.3 | ≤ 0.3 | ≤ 0.3 | ≤ 0.3 | ≤ 0.3 | ≤ 0.3
2 | COc1cc([C@@H]2c3cc4c(cc3[C@H](O)[C@H]3COC(=O)[C@H]23)OCO4)cc(OC)c1OC [Podophyllotoxin] | ≤ 0.3 | ≤ 0.3 | ≤ 0.3 | ≤ 0.3 | 1 | ≤ 0.3 | ≤ 0.3 | ≤ 0.3 | ≤ 0.3 | ≤ 0.3
3 | CCN1CCN(C(=O)Cc2ccc(Nc3ncc(F)c(Nc4ccc(C(=O)Nc5ccccc5Cl)cc4)n3)cc2)CC1 | 1 | 1 | 1 | 1 | ≤ 0.3 | 1 | – | – | 1 | 1
4 | C[C@@]1(CO)[C@H](O)CC[C@@]2(C)[C@H]1CC[C@H]1C[C@@H]3C[C@@]12CC[C@]3(O)CO [Aphidicolin] | ≤ 0.3 | ≤ 0.3 | ≤ 0.3 | ≤ 0.3 | ≤ 0.3 | ≤ 0.3 | ≤ 0.3 | ≤ 0.3 | 1 | ≤ 0.3
5 | O=C1NC(=O)c2c1c1c3ccccc3n3c1c1c2c2ccccc2n1C1CCC3O1 | – | ≤ 0.3 | – | – | 9 | 3 | 9 | ≤ 0.3 | 9 | –
6 | CCn1cnc2c(Nc3cccc(Cl)c3)nc(N[C@H]3CCCC[C@H]3N)nc21 | 3 | 1 | 1 | 1 | 1 | 3 | 1 | 1 | 1 | 1
7 | COc1ccc(N(C(=O)Oc2c(C)cccc2C)c2ccnc(Nc3ccc(N4CCN(C)CC4)cc3)n2)c(OC)c1 | 3 | 1 | ≤ 0.3 | 1 | 1 | 1 | – | – | 3 | –
8 | CN1C[C@H](C(=O)N[C@]2(C)O[C@@]3(O)[C@@H]4CCCN4C(=O)[C@H](Cc4ccccc4)N3C2=O)C[C@@H]2c3cccc4[nH]cc(c34)C[C@H]21.CN1C[C@H](C(=O)N[C@]2(C)O[C@@]3(O)[C@@H]4CCCN4C(=O)[C@H](Cc4ccccc4)N3C2=O)C[C@@H]2c3cccc4[nH]cc(c34)C[C@H]21 [dihydroergotamine] | – | 9 | 9 | – | 9 | – | – | 9 | 9 | –
9 | CCCCCC[C@H]1C(=O)O[C@H](C)[C@H](NC(=O)c2cccc(NC=O)c2O)C(=O)O[C@@H](C)[C@@H]1OC(=O)CC(C)C [antimycin a] | ≤ 0.3 | ≤ 0.3 | ≤ 0.3 | ≤ 0.3 | ≤ 0.3 | ≤ 0.3 | ≤ 0.3 | 1 | ≤ 0.3 | ≤ 0.3
10 | COc1cc2c(c(OC)c1OC)-c1ccc(OC)c(=O)cc1[C@@H](NC(C)=O)CC2 [colchicine] | ≤ 0.3 | 9 | ≤ 0.3 | ≤ 0.3 | ≤ 0.3 | ≤ 0.3 | ≤ 0.3 | ≤ 0.3 | ≤ 0.3 | ≤ 0.3
11 | CN1CCC2=C[C@H](O)[C@H]3OC(=O)c4cc5c(cc4[C@H]3[C@@H]21)OCO5 [Hippeastrine hydrobromide] | – | – | – | 9 | – | – | – | – | – | –
12 | CC(C)(O)[C@H]1O[C@H]2CC[C@@]3(C)[C@@](O)(CC[C@H]4Cc5c([nH]c6ccccc56)[C@@]43C)C2=CC1=O [paxilline] | – | – | 9 | – | 9 | – | – | 9 | 9 | –
13 | CC[C@H]1CN2CC[C@H]1C[C@@H]2[C@@H](O)c1ccnc2ccc(OC)cc12 [Hydroquinidine HCl] | – | 9 | – | 9 | – | 9 | 9 | – | – | 9
14 | C[C@H](CCC(=O)O)C[C@H](C)C[C@H](C)C(=O)/C=C(\O)[C@H](C)C[C@H](C)C/C=C/[C@@H](C)[C@@H](O)[C@@H](C)[C@@H](O)C[C@@H]1CC[C@@](C)([C@H]2CC[C@@](C)([C@@H](C)O)O2)O1 [Ionomycin free acid] | 9 | – | – | 9 | – | 3 | 9 | 9 | 9 | –
15 | O=C(Nc1ccncc1)C(=O)c1cn(Cc2ccc(Cl)cc2)c2ccccc12 [Indibulin] | – | ≤ 0.3 | 1 | ≤ 0.3 | 1 | ≤ 0.3 | 3 | ≤ 0.3 | ≤ 0.3 | ≤ 0.3
16 | C=C1[C@@H](C)[C@H]2[C@H](Cc3ccccc3)NC(=O)[C@]23OC(=O)C=C[C@H](O)CCC[C@@H](C)CC=C[C@H]3[C@@H]1O [Cytochalasin B] | 1 | 1 | 1 | 1 | 3 | 1 | 1 | 3 | 3 | 3
17 | C[C@@]12C(=O)OC(=O)[C@]1(C)[C@H]1CC[C@@H]2O1 [Cantharidin] | 3 | – | 3 | 9 | 9 | 3 | 9 | 3 | 3 | 3
18 | CC[C@]12C=CCN3CC[C@]4(C(=C(C(=O)OC)C1)Nc1ccccc14)[C@@H]32 [Tabersonine dichlorhydrate] | 9 | 9 | 9 | 9 | 9 | 9 | 9 | 9 | 9 | 9
19 | CC[C@H]1CN2CCc3cc(OC)c(OC)cc3[C@@H]2C[C@@H]1C[C@H]1NCCc2cc(OC)c(OC)cc21 [emetine] | ≤ 0.3 | ≤ 0.3 | ≤ 0.3 | ≤ 0.3 | ≤ 0.3 | ≤ 0.3 | ≤ 0.3 | ≤ 0.3 | ≤ 0.3 | ≤ 0.3
20 | O=C(NCCN1CCC2(CC1)C(=O)NCN2c1cccc(F)c1)c1ccc(F)c(F)c1 [ML 298 hydrochloride] | 9 | 3 | 9 | – | 9 | 9 | 9 | 9 | – | 9
21 | Cc1sc2c(c1C)C(c1ccc(Cl)cc1)=N[C@@H](CC(N)=O)c1nnc(C)n1-2 | ≤ 0.3 | ≤ 0.3 | ≤ 0.3 | ≤ 0.3 | ≤ 0.3 | ≤ 0.3 | ≤ 0.3 | ≤ 0.3 | ≤ 0.3 | ≤ 0.3
22 | COC1=CC(C)=C[C@@H](C)[C@@H](O)[C@@H](C)CC(C)=CC=C[C@H](OC)[C@@H]([C@@H](C)[C@@H](O)[C@H](C)[C@@]2(O)C[C@@H](O)[C@H](C)[C@@H](C(C)C)O2)OC1=O [Bafilomycin A1] | 9 | ≤ 0.3 | 3 | 3 | 9 | 1 | 3 | 1 | 3 | 3
23 | CN1C[C@H](CO)C=C2c3cccc4[nH]cc(c34)C[C@H]21 [Lysergol] | – | – | – | – | – | – | – | 9 | – | –
24 | CC(C)C[C@H]1C(=O)N2CCC[C@H]2[C@]2(O)O[C@](NC(=O)[C@@H]3C=C4c5cccc6[nH]c(Br)c(c56)C[C@H]4N(C)C3)(C(C)C)C(=O)N12 [bromocriptine] | – | – | 9 | 9 | 9 | – | – | 9 | 9 | –
25 | O=C1C=C2C=C[C@@H]3C[C@@]2(O1)[C@H]1CCCCN31 [Securinine] | – | – | – | – | – | – | – | – | – | 9
26 | C[C@]12CC[C@H](O)C[C@H]1CC[C@@H]1[C@@H]2CC[C@]2(C)[C@@H](C3=CC(=O)OC3)CC[C@]12O [Digitoxigenin] | ≤ 0.3 | – | ≤ 0.3 | ≤ 0.3 | 1 | ≤ 0.3 | ≤ 0.3 | 1 | ≤ 0.3 | ≤ 0.3
27 | C[C@H](N)Cc1ccccc1 [dextroamphetamine] | – | 3 | – | – | – | – | – | – | – | –
